# Compound activity (PubChem BioAssay)
# D1 agonist: agonists of human D1 dopamine receptor. HEK293 T-REx D1 cells, calcium flux, agonist mode. activation, % at 2 µM. 1% of 360,000 active. AID 504660; in the data active means activation above about 30%; further: 0% is about no effect
# Target sequence (P21728 whole entry, looked up): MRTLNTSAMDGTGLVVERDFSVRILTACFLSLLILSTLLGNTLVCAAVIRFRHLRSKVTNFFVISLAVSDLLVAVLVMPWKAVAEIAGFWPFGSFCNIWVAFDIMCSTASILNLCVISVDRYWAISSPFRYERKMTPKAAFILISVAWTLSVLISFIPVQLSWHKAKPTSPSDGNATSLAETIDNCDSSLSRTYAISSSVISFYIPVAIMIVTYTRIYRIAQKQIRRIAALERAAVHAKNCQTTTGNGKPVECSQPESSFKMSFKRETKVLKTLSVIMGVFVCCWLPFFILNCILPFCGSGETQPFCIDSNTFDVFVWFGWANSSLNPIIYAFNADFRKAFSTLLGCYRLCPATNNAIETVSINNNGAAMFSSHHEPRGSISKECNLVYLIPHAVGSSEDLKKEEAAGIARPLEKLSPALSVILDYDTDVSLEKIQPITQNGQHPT
#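 Agonism was scored from calcium flux recorded over 180 s (1 read/s) after pintool compound addition, following a 10-cycle baseline. Cells were inducible force-coupled HEK293 TREx D1, plated overnight at 30 C and loaded with no-wash calcium dye.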
# DRD3 antagonist: D3 dopamine receptor (human) antagonism; P35462; D3R cells, DiscoveRx beta-arrestin luminescence, antagonist mode; active compounds read low; max response, negative = inhibition, %; 2.5% of 360,000 active; AID 652054; in the data active means max response below about -50%; further: on the % scale 0 is the no-effect control and ±100 the full control effect
#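 Cells plated overnight at 1500 cells/well, then exposed to library compounds with dopamine controls for 90 minutes at 37 degrees C. DiscoveRx reagent added for 30–60 minutes at room temperature; luminescence read, quantitative HTS format.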
# D3 ag: activates the human D3 dopamine receptor. D3R DiscoveRx beta-arrestin cells, luminescence, 90 min. AID 652048. max activation, %. 0.58% of 410,000 active. P35462; in the data active means max activation above about 30%; further: 0% is about no effect
#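 Cells at 1500/well, incubated overnight, then treated with pinned compounds (dopamine as control) for 90 min at 37 degrees C. DiscoveRx reagent added for 30 - 60 minutes at room temperature; luminescence read.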
# D1 PAM: human D1 dopamine receptor positive modulation. P21728. HEK293 TREx D1 cells, calcium flux, dopamine EC20 potentiation. potentiation, % at 10 µM. 0.036% of 360,000 active. AID 504651; in the data active means potentiation above about 30%; further: 0% is about no effect
# D1 antag: blocks dopamine activation of the human D1 receptor; P21728; HEK293 TREx D1 cells, calcium flux, dopamine EC80; active compounds read low; activity change, negative = inhibition, % at 10 µM; 3.2% of 360,000 active; in the data active means activity change below about -30%; further: on the % scale 0 is the no-effect control and ±100 the full control effect
#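 After overnight tetracycline induction at 30 C, force-coupled D1 HEK293 cells took up a no-wash calcium dye at room temperature. Compounds were added and monitored 180 s, and the response to EC80 dopamine was then recorded.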
# Starred values were filed as active, the others as inactive; u = inconclusive; x = no result shown. Compounds with a hit are over-represented: about 6.1% of the library has one in this group of screens.
SMILES,D1 agonist,DRD3 antagonist,D3 ag,D1 PAM,D1 antag
CCOC(=O)c1nnc2cc(-c3ccc(Br)cc3)nn2c1C,1.6,14.6,4.7,-2.4,5.3
C/C=C(\C)CN1CCN(c2ccc(C)cc2)CC1,1.7,-78.8*,-15.6,-8.4,-8.6
Cc1ccc(C)c(N2CCN(C(=O)CCCOc3cc(=O)n(C)c4ccccc34)CC2)c1,2.4,29.7,78.9*,6.6,3.2
COCCNC(=O)C1(C)CCCN(Cc2ccc(C)c3ccccc23)C1 (stereo not given),x,-52.0*,-10.7,x,x
COc1ccc(NC(=O)COc2nsnc2N2CCCCC2)cc1,4.1,35.9,4.2,0.2,-33.7*
CCC(=O)N1CCN(c2ccccc2NC(=O)Cc2ccc(Cl)cc2)CC1,-0.9,-73.7*,-4.3,-1.3,-0.4
Cc1cccc(Nc2n[nH]c(C)c2[N+](=O)[O-])c1,20.1,u,-1.3,-6.9,-37.4*
COCCCNC(=O)C1CCC(CNS(=O)(=O)c2ccc(C)cc2)CC1 (stereo not given),5.2,x,x,-5.9,9.2
O=C1C(=Cc2ccncc2)CCCc2ccccc21,x,-9.6,-4.9,x,x
Cc1ccc(C)c(N2CCN(CCCNC(=O)c3cnn(-c4ccc(F)cc4)c3C3CCN(C(=O)OC(C)(C)C)CC3)CC2)c1,4.1,x,-18.7,-4.4,-32.1*
Clc1ncc(CN2CCN(c3ccccc3)CC2)s1,-1.3,-12.2,39.2*,-3.5,x
N#Cc1c(N)nc2c3c(sc(=N)c2c1N)NC(=O)CC3c1ccccc1 (stereo not given),-0.8,8.1,-1.6,-2.6,-34.6*
CC(=O)c1c(C)[nH]c(C(=O)Nc2cccc3ccccc23)c1C,9.8,5.8,5.6,-10.1,-33.1*
COc1ccc(OCC(=O)Nc2ccc(N3CCOCC3)cc2)cc1,0.8,7.2,3.9,-1.1,-2.6
COc1ccc(Cl)cc1C(=O)NCCN(C)C,2.6,-71.8*,-4.2,-5.0,6.7
Cc1cc(C)nc(SCCCNCc2ccc(Br)cc2)n1,35.6*,-94.5*,-1.4,-4.0,-28.2
CN(C)S(=O)(=O)c1cccc(COC(=O)c2cc([N+](=O)[O-])ccc2N2CCOCC2)c1,4.4,7.3,0.6,-2.4,-38.5*
COc1cc(NC(=O)c2cc(Cl)ccc2Cl)ccc1NC(=O)c1cc2ccccc2o1,0.4,x,8.9,0.5,3.7
O=C(Cn1cc(S(=O)(=O)c2ccc(F)cc2)c(=O)c2cc3c(cc21)OCO3)Nc1ccccc1,1.7,x,2.4,0.1,-33.9*
O=C(Cc1c(F)cccc1Cl)N1CCOCC1,-0.8,1.2,3.3,-4.0,-35.6*
CCOC(=O)N1CCN(C2CC(=O)N(c3ccc(F)cc3)C2=O)CC1 (stereo not given),-0.4,13.1,1.8,4.5,-0.2
Cc1ccc(NC(=O)CSc2n[nH]c(N)n2)cc1S(=O)(=O)N1CCOCC1,0.1,-5.5,3.3,0.2,-64.5*
CC(=O)N1CCCc2cc(S(=O)(=O)N(C)CC(=O)Nc3ccccc3)ccc21,x,0.0,-2.5,x,x
CCc1cccc(C)c1NC(=S)N(CCN(C)C)C(C)c1ccco1 (stereo not given),0.9,17.4,4.5,-5.9,2.3
Clc1ccc2c(c1)C1CC2CCN1Cc1ccccc1 (stereo not given),x,u,-50.8,x,x
SMILES,D1 agonist,DRD3 antagonist,D3 ag,D1 PAM,D1 antag
CCOC(=O)C1CCN(C(=O)COC(=O)/C=C/c2ccc([N+](=O)[O-])cc2)CC1,x,-10.6,1.5,x,x
CC(Nc1cccc2ccccc12)C(=O)N/N=C/c1ccc([N+](=O)[O-])cc1 (stereo not given),0.8,-18.3,9.2,-12.6,-29.0
COc1nnc(-c2ccc(N3CCOCC3)c(NC(C)=O)c2)c2ccccc12,-0.8,-52.4*,-8.0,-4.2,6.3
Fc1ccc2[nH]c3c(N4CCN(c5ccccc5)CC4)ncnc3c2c1,13.8,-13.4,5.3,-6.8,-28.4
O=C(CCS(=O)(=O)c1ccc(Cl)cc1)N1CCN(c2ccc(F)cc2)CC1,10.0,4.8,22.9,6.8,-24.8
Cc1ccc(Nc2nc3ccccc3c3nncn23)cc1C,2.6,x,-15.9,2.8,1.7
COc1ccc(Cl)cc1Cn1c(C)c(C(=O)NCc2cccc(C(F)(F)F)c2)sc1=O,x,-59.7*,-3.9,x,x
COc1ccc(C[C@@H]2CN3C(=NC[C@@H]3C)N2CCNC(=O)c2ccc(C)c(Br)c2)cc1,-2.0,-51.7*,-58.4,4.0,2.6
COc1ccc(-c2cn3nc(SCC(=O)NCC4CCCO4)ccc3n2)cc1 (stereo not given),2.6,-3.7,-11.3,-2.5,-19.7
CCN(c1ccccc1)S(=O)(=O)c1ccc2c(c1)N(C(C)=O)CCO2,1.4,-0.1,4.7,-9.8,-3.7
C[C@@H]1COc2cc(N3CCC[C@@H]3CO)ccc2S(=O)(=O)N1,x,2.4,-1.8,x,x
O=C(NCc1ccc(OC(F)(F)F)cc1)c1cccc2c1C(=O)c1ccc(N3CCCCC3)cc1S2(=O)=O,x,44.5,23.1,x,x
O=C(Nc1ccnn1C1CCN(Cc2ccccn2)CC1)c1cccc(F)c1,1.6,4.8,2.5,-18.1,-38.1*
OCCCc1nc2n(n1)C(c1cccs1)C=C(c1ccc(Br)cc1)N2 (stereo not given),39.9*,x,x,4.3,3.9
COc1ccc(C(=O)NCc2nnc(SCC(=O)NCc3ccco3)o2)cc1OC,1.7,3.3,0.7,-1.3,-41.1*
COc1ccccc1C(=O)NCCSc1c(C)[nH]c2ccccc12,6.1,x,-5.3,-0.1,-15.1
CC(CN1CCCCC1)OC(=O)c1cccc(F)c1 (stereo not given),0.9,-50.8*,-24.0,1.9,7.4
Cc1cc(C)n(-c2ccc(C(=O)N3CC(C)OC(C)C3)cc2)n1 (stereo not given),2.0,4.9,1.8,-7.6,-12.6
